Experimental findings from article PMC11006913 are described below.

Numbering of substitutions follows the chain as printed.

Common to all, as to assay: PBM; 200 nM protein, PBS
Common to all, as to conditions: dsDNA, one strand shown

The target of test [1] is T1, SIX6 (Homo sapiens, UniProt O95475 114-200, L167I).
T1 sequence: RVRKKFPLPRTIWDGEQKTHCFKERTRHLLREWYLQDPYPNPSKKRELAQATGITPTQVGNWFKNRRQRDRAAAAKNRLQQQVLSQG

Test [2] has as its target T2, SIX6 (Homo sapiens, UniProt O95475 114-200, L143V).
T2 sequence: T1 sequence with L30V, I54L

Test [3] has as its target T3, SIX6 (Homo sapiens, UniProt O95475 114-200, H141N).
T3 sequence: T1 sequence with H28N, I54L

The target in test [4] is T4, SIX6 (Homo sapiens, UniProt O95475 114-200, T165P).
T4 sequence: T1 sequence with T52P, I54L

In test [5] the target is T5, SIX6 (Homo sapiens, UniProt O95475 114-200, L167M).
T5 sequence: T1 sequence with I54M

For test [6], the target named is T6, SIX6 (Homo sapiens, UniProt O95475 114-200, L143M).
T6 sequence: T1 sequence with L30M, I54L

Test [7] addresses T7, SIX6 (Homo sapiens, UniProt O95475 114-200, L143I).
T7 sequence: T1 sequence with L30I, I54L

For test [8], the target named is T8, SIX6 (Homo sapiens, UniProt O95475 114-200, T165G).
T8 sequence: T1 sequence with T52G, I54L

In test [9] the target is T9, SIX6 (Homo sapiens, UniProt O95475 114-200, T139Q).
T9 sequence: T1 sequence with T26Q, I54L

The target of test [10] is T10, SIX6 (Homo sapiens, UniProt O95475 114-200, T165A).
T10 sequence: T1 sequence with T52A, I54L

Test [11] addresses T11, SIX6 (Homo sapiens, UniProt O95475 114-200, L167V).
T11 sequence: T1 sequence with I54V

Test [12] concerns the target T12, SIX6 (Homo sapiens, UniProt O95475 114-200).
T12 sequence: T1 sequence with I54L

Test [13] deals with T13, SIX6 (Homo sapiens, UniProt O95475 114-200, T165I).
T13 sequence: T1 sequence with T52I, I54L

Test [14] deals with HOXA2 (Homo sapiens, UniProt O43364 129-215, R185T).
Sequence of HOXA2 (Homo sapiens, UniProt O43364 129-215, R185T) (O43364 129-215 R185T): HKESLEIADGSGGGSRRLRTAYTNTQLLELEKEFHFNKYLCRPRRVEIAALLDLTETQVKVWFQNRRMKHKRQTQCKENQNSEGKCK
In test [15] the target is HOXA2 (Homo sapiens, UniProt O43364 129-215, R185K).
Sequence of HOXA2 (Homo sapiens, UniProt O43364 129-215, R185K) (O43364 129-215 R185K): as the sequence (O43364 129-215 R185T) above, with T57K counted along it
The target in test [16] is HOXA2 (Homo sapiens, UniProt O43364 129-215, Y150S).
Sequence of HOXA2 (Homo sapiens, UniProt O43364 129-215, Y150S) (O43364 129-215 Y150S): as the sequence (O43364 129-215 R185T) above, with Y22S, T57R counted along it
Test [17] addresses HOXA2 (Homo sapiens, UniProt O43364 129-215).

Sequence of HOXA2 (Homo sapiens, UniProt O43364 129-215) (O43364 129-215): as the sequence (O43364 129-215 R185T) above, with T57R counted along it

On to GGGGGCCA, for which the binding signal in the test with SIX6 [1] is 8.93 upbm affinity estimate (log intensity, higher = more binding, comparable within an allelic series); with SIX6 [2], 8.85 upbm affinity estimate (log intensity, higher = more binding, comparable within an allelic series); with SIX6 [3] it was 8.92 upbm affinity estimate (log intensity, higher = more binding, comparable within an allelic series); with SIX6 [4] it was 8.83 upbm affinity estimate (log intensity, higher = more binding, comparable within an allelic series); with SIX6 [5] it was 9.04 upbm affinity estimate (log intensity, higher = more binding, comparable within an allelic series); with SIX6 [6], 9.04 upbm affinity estimate (log intensity, higher = more binding, comparable within an allelic series). In addition, the binding signal was 8.87 upbm affinity estimate (log intensity, higher = more binding, comparable within an allelic series) with SIX6 [7]; 8.92 upbm affinity estimate (log intensity, higher = more binding, comparable within an allelic series) with SIX6 [8]; 9.03 upbm affinity estimate (log intensity, higher = more binding, comparable within an allelic series) with SIX6 [9]; 9.09 upbm affinity estimate (log intensity, higher = more binding, comparable within an allelic series) with SIX6 [10]; 9.02 upbm affinity estimate (log intensity, higher = more binding, comparable within an allelic series) in the test with SIX6 [11]; 9.03 upbm affinity estimate (log intensity, higher = more binding, comparable within an allelic series) with SIX6 [12]. Also, in the test with SIX6 [13], the binding signal was 9.05 upbm affinity estimate (log intensity, higher = more binding, comparable within an allelic series).

With CTCGGGCC, the binding signal is 9.05 upbm affinity estimate (log intensity, higher = more binding, comparable within an allelic series) with SIX6 [1]; 8.95 upbm affinity estimate (log intensity, higher = more binding, comparable within an allelic series) in the test with SIX6 [2]; 9.05 upbm affinity estimate (log intensity, higher = more binding, comparable within an allelic series) with SIX6 [3]; 9.01 upbm affinity estimate (log intensity, higher = more binding, comparable within an allelic series) with SIX6 [4]; 8.95 upbm affinity estimate (log intensity, higher = more binding, comparable within an allelic series) in the test with SIX6 [5]; 9.01 upbm affinity estimate (log intensity, higher = more binding, comparable within an allelic series) in the test with SIX6 [6]. Further, the binding signal with SIX6 [7] was 9.02 upbm affinity estimate (log intensity, higher = more binding, comparable within an allelic series); with SIX6 [8], 9.14 upbm affinity estimate (log intensity, higher = more binding, comparable within an allelic series); with SIX6 [9] it was 9.13 upbm affinity estimate (log intensity, higher = more binding, comparable within an allelic series); with SIX6 [10], 9.09 upbm affinity estimate (log intensity, higher = more binding, comparable within an allelic series); with SIX6 [11], 9.03 upbm affinity estimate (log intensity, higher = more binding, comparable within an allelic series); with SIX6 [12], 9.02 upbm affinity estimate (log intensity, higher = more binding, comparable within an allelic series). In the test with SIX6 [13], the binding signal is 9.02 upbm affinity estimate (log intensity, higher = more binding, comparable within an allelic series).

CCACCCGC: the binding signal in the test with SIX6 [1] was 9.19 upbm affinity estimate (log intensity, higher = more binding, comparable within an allelic series); with SIX6 [2], 9.01 upbm affinity estimate (log intensity, higher = more binding, comparable within an allelic series); with SIX6 [3], 9.2 upbm affinity estimate (log intensity, higher = more binding, comparable within an allelic series); in the test with SIX6 [4], 9.04 upbm affinity estimate (log intensity, higher = more binding, comparable within an allelic series); with SIX6 [5] it was 9.21 upbm affinity estimate (log intensity, higher = more binding, comparable within an allelic series); in the test with SIX6 [6], 9.22 upbm affinity estimate (log intensity, higher = more binding, comparable within an allelic series). Moreover, the binding signal with SIX6 [7] is 9.08 upbm affinity estimate (log intensity, higher = more binding, comparable within an allelic series); with SIX6 [8], 9.26 upbm affinity estimate (log intensity, higher = more binding, comparable within an allelic series); in the test with SIX6 [9] it was 9.36 upbm affinity estimate (log intensity, higher = more binding, comparable within an allelic series); with SIX6 [10], 9.23 upbm affinity estimate (log intensity, higher = more binding, comparable within an allelic series); in the test with SIX6 [11] it was 9.16 upbm affinity estimate (log intensity, higher = more binding, comparable within an allelic series); with SIX6 [12], 9.18 upbm affinity estimate (log intensity, higher = more binding, comparable within an allelic series). In the test with SIX6 [13], the binding signal was 9.15 upbm affinity estimate (log intensity, higher = more binding, comparable within an allelic series).

As for CGTCGCGC, the binding signal with SIX6 [1] is 9.07 upbm affinity estimate (log intensity, higher = more binding, comparable within an allelic series); with SIX6 [2], 9.04 upbm affinity estimate (log intensity, higher = more binding, comparable within an allelic series); with SIX6 [3], 9.11 upbm affinity estimate (log intensity, higher = more binding, comparable within an allelic series); with SIX6 [4], 9.07 upbm affinity estimate (log intensity, higher = more binding, comparable within an allelic series); in the test with SIX6 [5], 9 upbm affinity estimate (log intensity, higher = more binding, comparable within an allelic series); in the test with SIX6 [6], 9.11 upbm affinity estimate (log intensity, higher = more binding, comparable within an allelic series). Besides, the binding signal with SIX6 [7] was 9.05 upbm affinity estimate (log intensity, higher = more binding, comparable within an allelic series); with SIX6 [8], 9.08 upbm affinity estimate (log intensity, higher = more binding, comparable within an allelic series); with HOXA2 [14] it was 7.22 upbm affinity estimate (log intensity, higher = more binding, comparable within an allelic series); with SIX6 [9], 9.27 upbm affinity estimate (log intensity, higher = more binding, comparable within an allelic series); with SIX6 [10] it was 9.17 upbm affinity estimate (log intensity, higher = more binding, comparable within an allelic series); with HOXA2 [15] it was 10.4 upbm affinity estimate (log intensity, higher = more binding, comparable within an allelic series). For the same sequence, the binding signal was 8.92 upbm affinity estimate (log intensity, higher = more binding, comparable within an allelic series) with SIX6 [11]; 9.06 upbm affinity estimate (log intensity, higher = more binding, comparable within an allelic series) with SIX6 [12]; 8.97 upbm affinity estimate (log intensity, higher = more binding, comparable within an allelic series) in the test with SIX6 [13]; 10.5 upbm affinity estimate (log intensity, higher = more binding, comparable within an allelic series) with HOXA2 [16]; 7.41 upbm affinity estimate (log intensity, higher = more binding, comparable within an allelic series) in the test with HOXA2 [17].

GGGGGCAA: the binding signal in the test with SIX6 [1] was 8.96 upbm affinity estimate (log intensity, higher = more binding, comparable within an allelic series); in the test with SIX6 [2], 9.04 upbm affinity estimate (log intensity, higher = more binding, comparable within an allelic series); with SIX6 [3], 8.94 upbm affinity estimate (log intensity, higher = more binding, comparable within an allelic series); with SIX6 [4] it was 8.98 upbm affinity estimate (log intensity, higher = more binding, comparable within an allelic series); with SIX6 [5] it was 9.06 upbm affinity estimate (log intensity, higher = more binding, comparable within an allelic series); with SIX6 [6], 8.97 upbm affinity estimate (log intensity, higher = more binding, comparable within an allelic series). The binding signal with SIX6 [7] was 8.96 upbm affinity estimate (log intensity, higher = more binding, comparable within an allelic series); with SIX6 [8], 8.89 upbm affinity estimate (log intensity, higher = more binding, comparable within an allelic series); with SIX6 [9], 8.98 upbm affinity estimate (log intensity, higher = more binding, comparable within an allelic series); with SIX6 [10], 9.04 upbm affinity estimate (log intensity, higher = more binding, comparable within an allelic series); with SIX6 [11] it was 8.9 upbm affinity estimate (log intensity, higher = more binding, comparable within an allelic series); in the test with SIX6 [12], 8.96 upbm affinity estimate (log intensity, higher = more binding, comparable within an allelic series). For the same sequence, the binding signal in the test with SIX6 [13] was 9.01 upbm affinity estimate (log intensity, higher = more binding, comparable within an allelic series).
